{"source": "PubChem BioAssay AID720517", "about": "(National Center for Advancing Translational Sciences (NCATS), 2013)", "note": "Results filed as inconclusive are left out. Active and inactive are the calls of the source. Calls follow the shape of the dose curve; as a rule, active = well fitted activation curve with a large enough effect; inconclusive = small, poorly fitted or top-dose-only effect; inactive = flat fitted curve, though single readings scatter."}
{"test": "qHTS for Inhibitors of Cell Surface uPA Generation: FP59 Counterscreen for Cherry-picked Compounds; also: 0% is about no effect", "settings": "FP59 anthrax toxin cytotoxicity counterscreen, cells; series mostly up to 115 µM; activity (protection from FP59): at the top concentration"}
{"smiles": "O=C(CN1CCOC1=O)N1CCCC(Nc2ccc(F)c(F)c2)C1", "note": "(stereo not given)", "activity (protection from FP59)": "-1.34% (inactive)"}
{"smiles": "O=C(CCCOc1ccc(Cl)cc1Cl)NCc1ccncc1", "activity (protection from FP59)": "-1.41% (inactive)"}
{"smiles": "Cc1ccc2cccc(OCCCOc3ccccc3CO)c2n1", "activity (protection from FP59)": "-1.48% (inactive)"}
{"smiles": "CCn1c(CNc2ccc(F)cc2)nnc1SCC(=O)Nc1ccccc1OC", "activity (protection from FP59)": "-1.42% (inactive)"}
{"smiles": "CN(C(=O)CCn1c(=S)oc2ccccc21)c1ccc(F)cc1", "activity (protection from FP59)": "-0.761% (inactive)"}
{"smiles": "Cc1ccccc1-c1nnc(SCC(=O)NCC2CCCO2)o1", "note": "(stereo not given)", "activity (protection from FP59)": "-1.41% (inactive)"}
{"smiles": "CC(C)Cn1cnc2c1c(=O)[nH]c(=O)n2Cc1ccccc1", "activity (protection from FP59)": "-1.24% (inactive)"}
{"smiles": "Cc1ccc(NC(=O)CCCn2c(=S)[nH]c3ccsc3c2=O)cc1C", "activity (protection from FP59)": "1.08% (inactive)"}
{"smiles": "COC(/C=C/Nc1ccc(Cl)cc1)=C(C#N)C#N", "activity (protection from FP59)": "-1.39% (inactive)"}
{"smiles": "CCCn1nnc(NC(=S)NC(=O)c2ccccc2OC)n1", "activity (protection from FP59)": "-1.42% (inactive)"}
{"smiles": "Cc1cccc(NC(=O)C2CCCN(S(=O)(=O)c3cccc4cccnc34)C2)c1", "note": "(stereo not given)", "activity (protection from FP59)": "-1.41% (inactive)"}
{"smiles": "CCCCN(CC(=O)Nc1cccc(S(=O)(=O)N2CCCC2)c1)Cc1nc2ccccc2c(=O)[nH]1", "activity (protection from FP59)": "5.33% (inactive)"}
{"smiles": "O=C(Nn1cnnc1)c1ccc(Cl)c(Cl)c1", "activity (protection from FP59)": "14.2% (inactive)"}
{"smiles": "COc1ccc(NS(=O)(=O)c2cc(NS(=O)(=O)c3cc(C(=O)O)ccc3OC)ccc2C)cc1", "activity (protection from FP59)": "-1.08% (inactive)"}
{"smiles": "CCCCCOC(=O)C1=C(C)NC(=O)NC1c1ccccc1", "note": "(stereo not given)", "activity (protection from FP59)": "-0.939% (inactive)"}
{"smiles": "CC(C)NC(=O)NC(=O)CN1C(=O)NC(Cc2c[nH]c3ccccc23)C1=O", "note": "(stereo not given)", "activity (protection from FP59)": "-1.2% (inactive)"}
{"smiles": "CC(C)(C)OC(=O)N(Cc1ccccc1)Cc1ccccc1OCc1cccc(NC(=O)C2CC2)c1", "activity (protection from FP59)": "4.81% (inactive)"}
{"smiles": "COc1ccc(C(=O)NCC(=O)N/N=C/c2c(C)[nH]c3ccccc23)cc1", "activity (protection from FP59)": "-1.27% (inactive)"}
{"smiles": "O=C(Nc1ccc(NC(=O)c2ccco2)c(Cl)c1)c1ccccc1", "activity (protection from FP59)": "-1.41% (inactive)"}
{"smiles": "C=CCn1c(SCCN2C(=O)c3ccccc3C2=O)nc2scc(-c3ccc(F)cc3)c2c1=O", "activity (protection from FP59)": "-1.32% (inactive)"}
{"smiles": "CC1(C)C([N+](=O)[O-])C(c2ccc(F)cc2)NC(c2ccc(F)cc2)C1[N+](=O)[O-]", "note": "(stereo not given)", "activity (protection from FP59)": "2.83% (inactive)"}
{"smiles": "O=S(=O)(NCCc1ccccc1F)c1cccc(S(=O)(=O)N2CCOCC2)c1", "activity (protection from FP59)": "-1.27% (inactive)"}
{"smiles": "CC1CS(=O)(=O)CCN1N=Cc1ccc([N+](=O)[O-])o1", "note": "(stereo not given)", "activity (protection from FP59)": "2.87% (inactive)"}
{"smiles": "C=CCn1c(SCc2ccc(C(=O)NCCO)cc2)nc2ccccc2c1=O", "activity (protection from FP59)": "-1.12% (inactive)"}
{"smiles": "COc1ccc(C(=O)c2sc(Nc3ccccc3)nc2N)cc1", "activity (protection from FP59)": "-1.2% (inactive)"}
{"smiles": "COc1ccccc1CCNC(=O)C(=O)NCC1OCCN1S(=O)(=O)c1ccc(OC)c(OC)c1", "note": "(stereo not given)", "activity (protection from FP59)": "-1.42% (inactive)"}
{"smiles": "COc1ncnc(NS(=O)(=O)c2ccc(N)cc2)c1OC", "activity (protection from FP59)": "-1.32% (inactive)"}
{"smiles": "O=[N+]([O-])c1ccc(-c2cn3c(n2)SCC3)cc1", "activity (protection from FP59)": "-1.08% (inactive)"}
{"smiles": "O=C1NC(CCc2ccccc2)C(=O)N1Cc1ccccc1Cl", "note": "(stereo not given)", "activity (protection from FP59)": "0.227% (inactive)"}
{"smiles": "O=C(C1=C[C@H](c2ccccc2)C[C@H](OCCCCO)O1)N1CCN(Cc2ccc3c(c2)OCO3)CC1", "activity (protection from FP59)": "-0.646% (inactive)"}
{"smiles": "Cc1cc(C)cc(S(=O)(=O)c2cn(C)c3cc(N4CCN(C)CC4)c(F)cc3c2=O)c1", "activity (protection from FP59)": "-1.55% (inactive)"}
{"smiles": "COCC(=O)N1CCC(n2nccc2NC(=O)c2ccccc2OC)CC1", "activity (protection from FP59)": "-1.56% (inactive)"}
{"smiles": "CC(=O)c1ccc2c(c1)c1ccccc1n2CC(C)C", "activity (protection from FP59)": "-1.24% (inactive)"}
{"smiles": "Cc1ccc(S(=O)(=O)N2CCC(C)CC2)cc1", "activity (protection from FP59)": "-1.49% (inactive)"}
{"smiles": "Cn1cc(SCC(=O)Nc2nccs2)c2ccccc21", "activity (protection from FP59)": "-1.34% (inactive)"}
{"smiles": "Cc1cc(=O)[nH]c(=S)[nH]1", "activity (protection from FP59)": "-1.48% (inactive)"}
{"smiles": "Cc1ccc(S(=O)(=O)NCC(=O)N/N=C/c2ccc(Cl)cc2)cc1", "activity (protection from FP59)": "-0.814% (inactive)"}
{"smiles": "COc1ccc(-n2nc(C(=O)Nc3cc(OC)c(OC)c(OC)c3)c3ccccc3c2=O)c(OC)c1", "activity (protection from FP59)": "-0.854% (inactive)"}
{"smiles": "CCCNC(=O)COc1coc(CN2CCN(c3ccccc3OC)CC2)cc1=O", "activity (protection from FP59)": "-1.39% (inactive)"}
{"smiles": "CCCCNc1nnc(SCC(=O)c2c(N)n(CCC)c(=O)[nH]c2=O)s1", "activity (protection from FP59)": "-1.3% (inactive)"}
